Here are results for 32 targets from the supplement of paper PMC10849652.

Targets with a hit are over-represented here; the source holds about 8,800 in all. About 0.5% of all pairs of compound and target were hits. A number with no mark means an inactive call.

Sequence of UniProt P01116 (P01116 whole entry, looked up): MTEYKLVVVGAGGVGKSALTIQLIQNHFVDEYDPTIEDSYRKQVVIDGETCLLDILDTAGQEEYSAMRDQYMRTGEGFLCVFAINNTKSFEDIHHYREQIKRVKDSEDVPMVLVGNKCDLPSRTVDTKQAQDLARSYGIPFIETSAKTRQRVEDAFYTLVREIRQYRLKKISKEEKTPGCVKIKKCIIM
Sequence of UniProt A1L020 (A1L020 whole entry, looked up): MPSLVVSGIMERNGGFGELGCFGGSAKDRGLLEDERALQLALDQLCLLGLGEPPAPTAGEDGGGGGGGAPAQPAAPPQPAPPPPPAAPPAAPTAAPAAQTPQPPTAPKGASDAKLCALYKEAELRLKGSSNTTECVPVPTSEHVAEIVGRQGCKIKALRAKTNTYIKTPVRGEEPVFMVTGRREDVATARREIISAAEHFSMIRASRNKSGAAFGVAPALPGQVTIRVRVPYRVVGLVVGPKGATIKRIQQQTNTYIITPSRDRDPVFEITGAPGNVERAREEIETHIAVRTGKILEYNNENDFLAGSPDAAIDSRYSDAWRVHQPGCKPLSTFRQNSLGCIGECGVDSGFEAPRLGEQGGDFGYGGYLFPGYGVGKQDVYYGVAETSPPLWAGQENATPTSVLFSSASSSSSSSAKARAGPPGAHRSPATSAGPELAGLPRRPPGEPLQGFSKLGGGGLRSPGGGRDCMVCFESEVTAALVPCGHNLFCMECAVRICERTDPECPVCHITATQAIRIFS
Sequence of UniProt Q5T3J3 (Q5T3J3 whole entry, looked up): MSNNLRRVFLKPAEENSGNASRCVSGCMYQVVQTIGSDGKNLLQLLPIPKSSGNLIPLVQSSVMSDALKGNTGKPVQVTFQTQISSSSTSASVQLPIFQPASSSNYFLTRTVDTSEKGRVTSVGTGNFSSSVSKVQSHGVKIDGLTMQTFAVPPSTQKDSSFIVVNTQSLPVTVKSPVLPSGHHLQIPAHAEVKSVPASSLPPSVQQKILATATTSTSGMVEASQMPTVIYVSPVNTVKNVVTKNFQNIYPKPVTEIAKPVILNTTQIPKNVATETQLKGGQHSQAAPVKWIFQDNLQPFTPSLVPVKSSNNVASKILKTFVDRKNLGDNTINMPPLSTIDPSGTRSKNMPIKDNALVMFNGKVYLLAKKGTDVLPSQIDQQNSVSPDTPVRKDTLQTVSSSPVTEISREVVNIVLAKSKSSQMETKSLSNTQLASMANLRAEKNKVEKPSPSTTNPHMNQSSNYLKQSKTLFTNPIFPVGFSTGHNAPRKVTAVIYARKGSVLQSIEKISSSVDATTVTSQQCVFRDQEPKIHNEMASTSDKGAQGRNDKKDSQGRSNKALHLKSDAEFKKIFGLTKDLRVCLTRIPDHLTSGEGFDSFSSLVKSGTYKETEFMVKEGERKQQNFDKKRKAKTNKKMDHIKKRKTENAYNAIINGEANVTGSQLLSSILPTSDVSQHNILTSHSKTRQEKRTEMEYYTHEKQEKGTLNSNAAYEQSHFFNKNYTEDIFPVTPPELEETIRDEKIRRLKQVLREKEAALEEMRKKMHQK
Sequence of UniProt Q96JM4 (Q96JM4 whole entry, looked up): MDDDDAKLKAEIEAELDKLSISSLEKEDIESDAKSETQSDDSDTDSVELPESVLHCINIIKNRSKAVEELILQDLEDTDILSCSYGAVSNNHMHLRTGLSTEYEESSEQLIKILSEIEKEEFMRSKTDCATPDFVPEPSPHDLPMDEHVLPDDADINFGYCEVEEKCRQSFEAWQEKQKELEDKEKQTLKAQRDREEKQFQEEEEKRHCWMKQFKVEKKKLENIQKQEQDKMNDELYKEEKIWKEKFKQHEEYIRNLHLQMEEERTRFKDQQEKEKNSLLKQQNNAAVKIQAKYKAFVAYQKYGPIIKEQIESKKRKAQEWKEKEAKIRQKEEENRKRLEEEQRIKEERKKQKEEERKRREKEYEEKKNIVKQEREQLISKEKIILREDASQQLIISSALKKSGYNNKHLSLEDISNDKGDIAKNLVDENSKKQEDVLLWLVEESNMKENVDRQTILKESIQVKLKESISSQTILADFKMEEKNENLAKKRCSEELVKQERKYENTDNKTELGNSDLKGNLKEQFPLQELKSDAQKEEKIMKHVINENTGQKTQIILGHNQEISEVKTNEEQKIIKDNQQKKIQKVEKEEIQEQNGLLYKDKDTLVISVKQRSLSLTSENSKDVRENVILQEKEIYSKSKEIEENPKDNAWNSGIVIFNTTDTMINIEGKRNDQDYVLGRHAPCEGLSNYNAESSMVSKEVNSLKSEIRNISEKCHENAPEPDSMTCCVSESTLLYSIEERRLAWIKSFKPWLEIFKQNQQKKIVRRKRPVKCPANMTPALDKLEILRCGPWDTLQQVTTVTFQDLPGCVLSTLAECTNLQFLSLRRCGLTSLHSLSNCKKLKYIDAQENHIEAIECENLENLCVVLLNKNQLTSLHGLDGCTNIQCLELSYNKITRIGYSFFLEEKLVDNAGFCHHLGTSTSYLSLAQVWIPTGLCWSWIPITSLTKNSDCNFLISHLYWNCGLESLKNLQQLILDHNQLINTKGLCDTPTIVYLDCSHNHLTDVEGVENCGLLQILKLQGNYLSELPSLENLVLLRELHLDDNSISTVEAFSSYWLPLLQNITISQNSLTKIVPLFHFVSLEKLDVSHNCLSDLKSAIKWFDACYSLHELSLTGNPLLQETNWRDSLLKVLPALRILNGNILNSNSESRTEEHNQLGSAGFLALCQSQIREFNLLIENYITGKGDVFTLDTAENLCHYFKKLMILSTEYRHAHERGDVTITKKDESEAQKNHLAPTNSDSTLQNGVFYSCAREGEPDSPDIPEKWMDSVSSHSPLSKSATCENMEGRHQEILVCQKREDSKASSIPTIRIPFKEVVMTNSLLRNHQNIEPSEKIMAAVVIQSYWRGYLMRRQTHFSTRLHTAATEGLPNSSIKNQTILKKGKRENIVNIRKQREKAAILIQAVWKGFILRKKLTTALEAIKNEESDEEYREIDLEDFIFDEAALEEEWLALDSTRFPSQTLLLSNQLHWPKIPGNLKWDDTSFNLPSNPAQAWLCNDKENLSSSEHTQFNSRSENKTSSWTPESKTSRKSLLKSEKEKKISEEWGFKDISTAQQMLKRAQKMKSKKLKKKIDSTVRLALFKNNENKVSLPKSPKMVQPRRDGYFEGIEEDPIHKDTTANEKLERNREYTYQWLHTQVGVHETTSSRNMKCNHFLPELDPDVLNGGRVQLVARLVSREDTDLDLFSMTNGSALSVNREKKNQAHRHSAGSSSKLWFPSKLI
Sequence of UniProt P53667 (P53667 whole entry, looked up): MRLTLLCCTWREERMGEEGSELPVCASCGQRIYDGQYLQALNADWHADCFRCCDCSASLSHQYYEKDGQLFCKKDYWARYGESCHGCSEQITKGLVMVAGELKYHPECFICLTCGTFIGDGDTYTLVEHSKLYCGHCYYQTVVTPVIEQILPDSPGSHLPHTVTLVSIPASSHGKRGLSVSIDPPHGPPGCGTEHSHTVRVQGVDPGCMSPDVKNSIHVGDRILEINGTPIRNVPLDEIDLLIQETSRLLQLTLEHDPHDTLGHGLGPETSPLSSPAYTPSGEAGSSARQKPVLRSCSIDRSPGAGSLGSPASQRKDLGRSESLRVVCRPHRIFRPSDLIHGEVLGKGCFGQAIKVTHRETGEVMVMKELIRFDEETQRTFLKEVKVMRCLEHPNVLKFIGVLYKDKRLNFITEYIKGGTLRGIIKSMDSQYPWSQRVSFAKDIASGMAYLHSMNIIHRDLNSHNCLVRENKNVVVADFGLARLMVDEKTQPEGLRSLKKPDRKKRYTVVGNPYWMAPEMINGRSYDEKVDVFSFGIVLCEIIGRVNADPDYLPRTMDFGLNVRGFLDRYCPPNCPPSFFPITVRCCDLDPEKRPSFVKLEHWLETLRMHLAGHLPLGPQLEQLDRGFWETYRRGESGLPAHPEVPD
Sequence of UniProt Q8TC05 (Q8TC05 whole entry, looked up): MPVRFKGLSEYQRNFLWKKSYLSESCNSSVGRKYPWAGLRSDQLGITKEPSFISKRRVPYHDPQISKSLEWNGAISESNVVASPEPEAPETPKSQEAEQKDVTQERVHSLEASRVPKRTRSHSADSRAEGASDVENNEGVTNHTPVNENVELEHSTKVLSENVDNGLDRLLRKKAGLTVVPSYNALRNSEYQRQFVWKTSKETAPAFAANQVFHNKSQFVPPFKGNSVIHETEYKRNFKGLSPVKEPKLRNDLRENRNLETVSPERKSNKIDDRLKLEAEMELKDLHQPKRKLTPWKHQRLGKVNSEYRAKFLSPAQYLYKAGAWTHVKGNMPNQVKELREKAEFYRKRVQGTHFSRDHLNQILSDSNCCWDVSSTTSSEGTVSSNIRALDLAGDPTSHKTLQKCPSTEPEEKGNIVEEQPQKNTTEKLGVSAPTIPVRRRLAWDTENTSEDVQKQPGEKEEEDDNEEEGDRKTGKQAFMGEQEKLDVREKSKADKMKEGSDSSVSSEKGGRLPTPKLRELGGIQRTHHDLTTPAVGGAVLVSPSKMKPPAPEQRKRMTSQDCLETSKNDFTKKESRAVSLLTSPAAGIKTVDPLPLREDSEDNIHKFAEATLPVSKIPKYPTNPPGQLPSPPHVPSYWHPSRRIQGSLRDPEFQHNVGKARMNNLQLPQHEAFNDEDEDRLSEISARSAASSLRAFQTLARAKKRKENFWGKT
Sequence of UniProt P83369 (P83369 whole entry, looked up): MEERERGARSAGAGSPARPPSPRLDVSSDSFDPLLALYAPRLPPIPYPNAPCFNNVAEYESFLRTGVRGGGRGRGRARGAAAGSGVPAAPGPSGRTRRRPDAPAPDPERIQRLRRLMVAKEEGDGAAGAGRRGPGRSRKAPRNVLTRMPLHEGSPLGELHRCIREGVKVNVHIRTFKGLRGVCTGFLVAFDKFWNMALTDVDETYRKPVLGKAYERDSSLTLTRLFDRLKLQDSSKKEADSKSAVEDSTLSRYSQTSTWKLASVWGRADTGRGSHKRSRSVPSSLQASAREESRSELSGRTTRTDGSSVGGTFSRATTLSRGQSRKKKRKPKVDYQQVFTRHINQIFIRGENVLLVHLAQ
Sequence of UniProt Q16553 (Q16553 whole entry, looked up): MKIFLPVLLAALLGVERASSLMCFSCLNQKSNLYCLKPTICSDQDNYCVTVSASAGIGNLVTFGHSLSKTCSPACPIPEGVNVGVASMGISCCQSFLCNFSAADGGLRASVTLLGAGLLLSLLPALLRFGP

Compound in the first assay: C1=CC=C(C=C1)C2=NC(=C(N2)C3=CC=NC=C3)C4=CC(=C(C=C4)Cl)O
Description: log2 fold change, soluble protein after heating vs DMSO (PISA); higher = thermal stabilisation; K562 lysate, 10 uM; active = over 0.2 and 3.5 SD of the protein, either way, in both replicates (recomputed). In short, it runs like this:
(§1)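 Dounce homogenisation of K562 pellets in PBS pH 7.4 with 1 mM MgCl2 produced a crude extract, used at 1 mg/mL protein. Exposure to 10 μM compound lasted 30 min, and aliquots were then heated for 3 min across 48°C-58°C, pooled and brought to 0.5% NP-40 at 4°C. The supernatant after 21,000xg for 90 min was quantified by TMTpro 16plex LC-MS/MS with channel sums equalised. Duplicate values are given as log-two fold change in thermal stability relative to solvent controls.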
Regarding MPDZ (UniProt O75970), the log2 fold change is -0.091.

On to KIF3C (UniProt O14782), for which the log2 fold change is 0.025.

Take MRPL22 (UniProt Q9NWU5): the log2 fold change is 0.006.

On to LRIF1 (UniProt Q5T3J3), for which the log2 fold change is 0.

Regarding MCUB (UniProt Q9NWR8), the log2 fold change is 0.048.

As for MEGF8 (UniProt Q7Z7M0), the log2 fold change was 0.075.

Turning to MAN2B2 (UniProt Q9Y2E5), the log2 fold change was -0.035.

For MRPL27 (UniProt Q9P0M9), the log2 fold change was 0.056.

Turning to LRRIQ1 (UniProt Q96JM4), the log2 fold change is 0.041.

With KRAS (UniProt P01116), the log2 fold change was -0.036.

As to MDM1 (UniProt Q8TC05), the log2 fold change is -0.054.

With LEPROT (UniProt O15243), the log2 fold change was -0.064.

For the target LYN isoform 2 (UniProt P07948), the log2 fold change was 0.132.

Turning to LIMK1 (UniProt P53667), the log2 fold change was -0.002.

Take MED28 (UniProt Q9H204): the log2 fold change is 0.045.

Take MRPL30 isoform 2 (UniProt Q8TCC3): the log2 fold change is -0.03.

Consider LRRC7 (UniProt Q96NW7), for which the log2 fold change was 0.065.

For the target KRAS isoform 2 (UniProt P01116), the log2 fold change was -0.071.

As to METTL21A (UniProt Q8WXB1), the log2 fold change was -0.027.

MEX3A (UniProt A1L020): the log2 fold change is -0.007.

On to MED25 isoform 3 (UniProt Q71SY5), for which the log2 fold change is -0.006.

Regarding MAP4K4 isoform 6 (UniProt O95819), the log2 fold change was -0.061.

In the case of MME (UniProt P08473), the log2 fold change was 0.011.

MAPKAP1 (UniProt Q9BPZ7): the log2 fold change is 0.062.

Compound in another assay: C1=CC=C2C(=C1)C3=NNC4=CC=CC(=C43)C2=O
The assay is described as above. The essentials:
as §1
For the target MPDZ (UniProt O75970), the log2 fold change is 0.004.

On to KIF3C (UniProt O14782), for which the log2 fold change is -0.117.

As for LRIF1 (UniProt Q5T3J3), the log2 fold change was 0.1.

On to MAP3K6 (UniProt O95382), for which the log2 fold change is 0.487.

With LRRIQ1 (UniProt Q96JM4), the log2 fold change is -0.003.

On to LRPPRC (UniProt H7C3W8), for which the log2 fold change was -0.3.

Turning to LGALS3BP (UniProt Q08380), the log2 fold change was -0.203.

Turning to KRAS (UniProt P01116), the log2 fold change was -0.041.

Consider MDM1 (UniProt Q8TC05), for which the log2 fold change is -0.041.

Turning to LIMK1 (UniProt P53667), the log2 fold change was 0.029.

For LRRC7 (UniProt Q96NW7), the log2 fold change is 0.038.

As for LRP1 (UniProt Q07954), the log2 fold change was -0.211.

On to LRRC9 (UniProt Q6ZRR7), for which the log2 fold change was -0.01.

As to LY6E (UniProt Q16553), the log2 fold change was -0.27.

Consider MEX3A (UniProt A1L020), for which the log2 fold change was -0.29.

On to KIFC3 isoform 6 (UniProt Q9BVG8), for which the log2 fold change was -0.077.

As for LSM11 (UniProt P83369), the log2 fold change was -0.044.
